The values that follow come from PubChem BioAssay AID602144 (Vanderbilt Specialized Chemistry Center, 2011).

A number with no mark means an inactive call. Active and inactive are the calls of the source. Cut-off read from the data, not from the text of the source: active = remaining activity below about 50%; inactive = the rest.

The assay deals with Phospholipase D1 (Homo sapiens) (UniProt Q13393). Nature of the assay: PLD1 inhibitors in cells, Calu-1 cells, single concentration (AID 602144).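 Note: tested at 200 nM.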 To be noted: cellular PLD1 activity, active compounds read low.
Chain of Phospholipase D1 (Homo sapiens) (Q13393 whole entry, looked up): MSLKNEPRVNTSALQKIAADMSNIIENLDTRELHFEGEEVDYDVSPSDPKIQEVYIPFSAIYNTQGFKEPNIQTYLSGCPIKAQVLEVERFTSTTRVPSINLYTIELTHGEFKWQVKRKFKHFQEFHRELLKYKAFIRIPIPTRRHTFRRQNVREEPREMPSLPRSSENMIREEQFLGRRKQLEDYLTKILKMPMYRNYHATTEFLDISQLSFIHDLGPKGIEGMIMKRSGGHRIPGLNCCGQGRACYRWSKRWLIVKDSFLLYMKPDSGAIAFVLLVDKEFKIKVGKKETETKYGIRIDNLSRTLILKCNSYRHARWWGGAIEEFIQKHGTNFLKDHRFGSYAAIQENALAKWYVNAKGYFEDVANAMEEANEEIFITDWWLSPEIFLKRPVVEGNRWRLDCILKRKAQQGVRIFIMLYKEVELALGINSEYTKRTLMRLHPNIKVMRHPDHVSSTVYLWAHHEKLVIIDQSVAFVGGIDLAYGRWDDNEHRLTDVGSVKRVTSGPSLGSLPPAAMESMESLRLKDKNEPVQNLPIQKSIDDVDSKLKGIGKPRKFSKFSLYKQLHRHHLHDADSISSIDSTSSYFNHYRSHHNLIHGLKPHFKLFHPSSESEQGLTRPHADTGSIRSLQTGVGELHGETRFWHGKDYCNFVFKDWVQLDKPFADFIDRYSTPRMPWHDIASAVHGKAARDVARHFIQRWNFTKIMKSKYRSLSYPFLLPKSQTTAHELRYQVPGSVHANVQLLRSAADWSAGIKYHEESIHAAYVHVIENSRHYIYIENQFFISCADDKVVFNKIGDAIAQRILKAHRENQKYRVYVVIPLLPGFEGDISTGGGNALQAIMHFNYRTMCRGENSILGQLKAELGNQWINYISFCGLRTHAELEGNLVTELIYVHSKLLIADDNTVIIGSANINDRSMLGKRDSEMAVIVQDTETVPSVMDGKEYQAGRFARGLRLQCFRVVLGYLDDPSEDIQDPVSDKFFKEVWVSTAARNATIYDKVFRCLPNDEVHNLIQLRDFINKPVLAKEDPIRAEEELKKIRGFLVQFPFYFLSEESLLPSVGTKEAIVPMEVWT
Chain of Phospholipase D1 (Homo sapiens) (Q13393 whole entry, looked up): as above
For `O=C(NCCN1CCC2(CC1)C(=O)NCN2c1ccccc1)c1cc(-c2ccccc2)no1`, the remaining activity was 97.4%. `O=C(NCCN1CCC2(CC1)C(=O)NCN2c1ccc(F)cc1)c1ccc(F)cc1`: the remaining activity was 78.2%.

Take `O=C(NCCN1CCC2(CC1)C(=O)NCN2c1ccc(F)cc1)c1cc2ccccc2[nH]1`: the remaining activity is 32.3% (active). For the compound `O=C(NCCN1CCC2(CC1)C(=O)NCN2c1ccc(F)c(F)c1)c1ccc(Cl)cc1`, the remaining activity is 94.9%.

On to `CCCCCC(=O)NCCN1CCC2(CC1)C(=O)NCN2c1cccc(F)c1`, for which the remaining activity is 109%. As for `CC(C)[C@@H](CN1CCC2(CC1)C(=O)NCN2c1ccccc1)NC(=O)c1ccc(Cl)cc1`, the remaining activity is 18% (active). To `C[C@@H](CN1CCC2(CC1)C(=O)NCN2c1ccc(F)c(F)c1)NC(=O)c1cc2cc(F)ccc2[nH]1` belongs 0% (active).

Consider `O=C(c1cccc(F)c1)N(CCN1CCC2(CC1)C(=O)NCN2c1cccc(F)c1)C(=O)c1cccc(F)c1`, for which the remaining activity is 93.5%. To `C[C@@H](CN1CCC2(CC1)C(=O)NCN2c1ccccc1)NC(=O)[C@@H]1C[C@H]1c1ccccc1` belongs 70.5%. To `O=C(NCCN1CCC2(CC1)C(=O)NCN2c1ccccc1)c1cnco1` belongs 98%; to `O=C(C1CC1c1ccccc1)N1CC(N2CCC3(CC2)C(=O)NCN3c2ccccc2)C1` (stereo not drawn), 94.4%; to `O=C(NCCN1CCC2(CC1)C(=O)NCN2c1ccc(Cl)cc1)c1ccc(F)cc1`, 123%.

As to `O=C(NCCN1CCC2(CC1)C(=O)NCN2c1ccccc1)C1(c2ccccc2)CCC1`, the remaining activity was 94.9%.
